Source: PubChem BioAssay
KCNH2 3.1 block: KCNH2 3.1 (human) potassium channel inhibition; U2OS KCNH2 3.1, thallium flux FluxOr; active compounds read low; activity change, % (tested at about 1.8 µM); hit rate 0.95% among 340,000; AID 720553;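 active means maximum activity change below -70%; inconclusive means maximum activity change from -70% to -50%; inactive means maximum activity change above -50%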;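 further: thallium influx rate constant from kinetic fluorescence after stimulation buffer; on the % scale 0 is the no-effect control and ±100 the full control effect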
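FluxOr-based Tl+ influx in U2OS cells transduced with KCNH2 3.1 virus; rate constants normalized to DMSO controls.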
KB-V1 MDR tox: kills drug-selected multidrug resistant KB-V1 cells; KB-V1 MDR cells viability, CellTiter-Glo, 72 h; Potency, µM (highest dose often 46.1 µM), hits mostly cytotoxic; hit rate 3.4% among 400,000; further: potency means the concentration at half of the fitted maximal effect; on the % scale 0 is the no-effect control and ±100 the full control effect; nearly all actives have a fitted effect of over 60% in size
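KB-V1 MDR subline cells in DMEM (phenol-red free, 10% FBS) exposed to compounds in qHTS concentration series for 72 h at 37 degrees C. Viability read by CellTiter-Glo luminescence; concentration-effect curves fitted after normalization and correction.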
KB-3-1 cytotox: kills parental KB-3-1 adenocarcinoma cells; KB-3-1 viability, CellTiter-Glo ATP luminescence, 72 h; Potency, µM (highest dose often 46.1 µM), actives largely listed as cytotoxic; hit rate 1.4% among 400,000; further: potency means the concentration at half of the fitted maximal effect; on the % scale 0 is the no-effect control and ±100 the full control effect; nearly all actives have a fitted effect of over 60% in size
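Here the drug-naive KB-3-1 line serves as comparator for MDR sub-line selectivity; cells received compound titrations, 72 h at 37 °C, then CellTiter-Glo readout.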
MCF10A rereplic: induces DNA re-replication in MCF 10a normal breast cells. Potency, µM (titrated, usually from 46.1 µM), for the others: at the highest dose activity, positive = re-replication, actives largely listed as activators. hit rate 2.9% among 350,000. AID 624296. MCF 10A DNA re-replication, Hoechst nuclear intensity, 48 h; further: potency means the concentration at half of the fitted maximal effect; % of control where 0% means no effect; nearly all actives have a fitted effect of over 50% in size
KCNH2 WT inh: KCNH2 (human, wildtype) channel inhibition | U2OS, BacMam KCNH2, thallium flux FluxOr; active compounds read low | activity change, % at 1.84 µM | hit rate 0.37% among 340,000 | AID 720551;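 active means maximum activity change below -70%; inconclusive means maximum activity change between -70% and -50%; inactive means maximum activity change above -50%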; further: on the % scale 0 is the no-effect control and ±100 the full control effect
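U2OS cells were transduced with wild-type KCNH2 virus (2.03 x 10^8 / mL) for 4 h at room temperature, then cultured overnight at 37 C. Thallium flux was read with FluxOr dye. Rate constants were normalized to DMSO controls.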
SW480 rereplic: inducers of DNA re-replication in SW480 colon cancer cells; SW480 DNA re-replication, Hoechst DNA content imaging, 48 h; Potency, µM (top dose mostly 46.1 µM), for the others: top-dose re-replication activation, usual class: activators; hit rate 1.8% among 340,000; AID 624297; further: potency means the concentration at half of the fitted maximal effect; % of control where 0% means no effect; nearly all actives have a fitted effect of over 55% in size
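SW480 cells exposed to compounds for 48 hr at 37 C, 5% CO2, then Hoechst-stained 40 min. Nuclear DNA content imaged by fluorescence scanning (405 nm excitation, 500-530 nm emission); re-replication scored as increased high-intensity nuclei.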
Active calls of the source: *; i = inactive; ? = inconclusive; . = not tested or not shown; ! = a repeat was not active; [ ] = dose if it differs, or a comment. Only some compounds are listed: those with a hit (about 7.6% of all), similar ones and a draw of the others. Unless noted, the call rests on the fitted dose curve; in most records, active means well fitted curve in the direction sought with a large enough effect; inconclusive means small, poorly fitted or top-dose-only effect, or another doubt; inactive means no such curve, though single readings can be large; an effect the other way counts as inactive or inconclusive.

SMILES	KCNH2 3.1 block	KB-V1 MDR tox	KB-3-1 cytotox	MCF10A rereplic	KCNH2 WT inh	SW480 rereplic
CCn1c(SCC(=O)OC)nc2cc(S(=O)(=O)N3CCOCC3)ccc21	4	i	i	-6%	-1	?
CCc1nc2sc(C(C)=O)c(N)c2c2c1CCCC2	1	?	i	2.9µM*	5	15µM*
CCCS(=O)(=O)NC(=O)C1(C)CCN(C(=O)c2ccc3c(c2)OCO3)C1 (stereo unspecified)	.	i	i	.	.	.
CC(C)CN1C2CCCC1CC(NC(=O)c1ccc([N+](=O)[O-])cc1)C2 (stereo unspecified)	-15	?	i	-2%	26	?
c1ccc(CNc2ccc3c(c2)ncn3C2CCCCC2)nc1	-3	i	i	21µM*	4	23µM*
O=C(NCC1OCCc2ccccc21)c1cc(COc2ccc(F)cc2Cl)on1 (stereo unspecified)	-7	i	i	11%	-4	-5%
CCN(Cc1ccc(OC)c(F)c1)C(=O)CCl	2	?	?	?	-12	16µM*
COc1ccc2c(c1)c(C)cc[n+]2Cc1ccccc1	-11	i	8.2µM*	0%	-1	-12%
Oc1ccc(-c2csc(-c3c[nH]c4ccccc34)n2)c(O)c1	21	?	18µM*	?	-6	7%
CCN(CC)S(=O)(=O)c1ccc2c(c1)c(=O)c(C(=O)NCCCN(C)c1ccccc1)cn2C	-6	i	i	1%	6	1%
CCCCn1nc(C(=O)Nc2ccccc2N2CCCC2)c2ccccc2c1=O	-8	3.7µM*	i	?	-17	-1%
c1ccc2c(c1)oc1c(NCC3CCCO3)ncnc12 (stereo unspecified)	-2	16µM*	i	-1%	-6	-5%
CCn1c(=O)c(C(=O)NNC(=O)c2ccccc2F)c(O)c2ccccc21	7	10µM*	15µM*	?	-3	?
COCCNC(=O)C(c1ccc(C)o1)N(CCOC)C(=O)Cn1nnc2ccccc21 (stereo unspecified)	20	i	i	1%	1	4%
COc1ccc(-c2cc(-c3ccc(O)cc3)nc(N)c2C#N)cc1OC	-6	?	?	?	9	17%
CC1=NN(C(=O)c2ccc(Cn3nc(C)c(Br)c3C)cc2)C(O)(C(F)(F)F)C1 (stereo unspecified)	-21	i	i	-3%	-1	-8%
Cc1ccc(CN2CCCn3nc(C(=O)NCCc4ccccc4Cl)cc3C2=O)cc1	.	i	i	.	.	.
O=Cc1ccc(N2CCCC2)c([N+](=O)[O-])c1	-8	i	i	1%	2	-6%
O=C1COc2ccccc2N1Cc1c(F)cccc1Cl	-6	i	i	23µM*	-15	50%
CCOc1ccc(N2C(=O)CC(NCCc3c[nH]c4ccccc34)C2=O)cc1 (stereo unspecified)	-16	i	i	-1%	.	2.9µM*
CCC(c1nnnn1C(C)(C)C)N1CCN(c2cc(Cl)ccc2C)CC1 (stereo unspecified)	-17	i	i	13µM*	2	?
C=CCNC(=O)c1cc(C(=O)C(C)c2ncc(C(F)(F)F)cc2Cl)c[nH]1 (stereo unspecified)	0	i	i	10%	6	-14%
Cc1cccc(-n2cc(CN3CCN(c4ccccn4)CC3)c(-c3cccc(F)c3)n2)c1	-2	i	?	15%	25	-2%
Nc1nc(CN2CCN(c3ccccc3F)CC2)nc(Nc2ccc3c(c2)OCCO3)n1	12	9.2µM*	?	?	-6	40%
COc1ccc(NC(=O)[C@H](C)NC(=O)C2CCN(S(=O)(=O)c3ccc(OC)cc3)CC2)cc1	-1	i	i	-2%	-11	-8%
SMILES	KCNH2 3.1 block	KB-V1 MDR tox	KB-3-1 cytotox	MCF10A rereplic	KCNH2 WT inh	SW480 rereplic
O=C(Nc1ccn(Cc2c(F)c(F)cc(F)c2F)n1)c1ccc(COc2ccc(Cl)cc2Cl)o1	1	8.2µM*	i	19%	39	3%
CCN(Cc1ccccc1)C(=O)Cn1c(=O)n(Cc2ccccc2)c(=O)c2c1c1cc(OC)ccc1n2C	.	i	i	.	.	.
N#C/C(=C\c1cccs1)C(=O)c1ccccc1Cl	-6	i	i	5.8µM*	2	?
CCC(=O)Nc1cc2[nH]c(=O)cc(C)c2cc1C	-8	i	i	0.65µM*	6	-22%
O=[N+]([O-])/C=C\c1ccc(N2CCCC2)c(F)c1	-17	?	?	18µM*	-6	18µM*
O=C(Nc1ccc2c(c1)OCCO2)C(c1ccnc2ccccc12)N1CCC(Cc2ccccc2)CC1 (stereo unspecified)	.	i	i	.	.	.
CCc1ccccc1NC(=O)NNS(=O)(=O)c1cc(C)ccc1C	-10	?	i	-5%	-5	5%
COc1cc(OC)cc(-c2c(-c3ccc(F)cc3)c3cc(-c4cnc(OC)nc4)ccc3n2C)c1	12	?	i	9%	-7	-3%
CC(=O)NC(c1ccc(C)cc1)c1cc(Cl)c2cccnc2c1O (stereo unspecified)	1	?	5.8µM*	?	4	2.9µM*
CCOc1ccc(CNS(=O)(=O)c2ccc(-c3coc(C)n3)cc2)cc1	.	i	i	.	.	.
COc1ccccc1NC(=O)CCCCCN1C(=O)c2cccc3cccc(c23)C1=O	12	?	i	7%	1	0%
NC(=O)c1c(NC(=O)C(=O)N2CCOCC2)sc2c1CCC2	4	i	i	5%	0	21%
CCS(=O)(=O)c1nc(S(=O)(=O)c2ccc(C)cc2)c(N2CCN(CCO)CC2)s1	9	i	i	0%	-18	1%
Cc1ccc(N(C)S(=O)(=O)c2cc(-c3cnc(C4CC4)o3)ccc2C)cc1	-37	i	?	23µM*	-1	28%
CCOc1ccc(C(=O)/C=C/c2cc(OC)c(OC)c(OC)c2)cc1	-3	?	?	?	7	?
COc1ccccc1NC(=O)c1csc2c1CCCC2	2	16µM*	i	24%	-7	15%
C=CCn1c(C)cc(C(=O)CSc2ccc(NC(C)=O)cc2)c1C	-2	i	i	2%	-1	-2%
CCc1nnc(NC(=O)c2nc(S(=O)(=O)Cc3ccc(C)cc3)ncc2Cl)s1	9	?	16µM*!	1.3µM*	17	93%
CN(C)c1ccc(/C=C/c2ccnc3ccccc23)cc1	.	?	12µM*	.	.	.
